Measured values: PubChem BioAssay (Tox21)
Values joined by “and” are separate entries in the source; they are usually repeats but may differ in a detail not shown here. Equal values may be shown once. Records with an inconclusive call do not appear. A call without a number means that no potency is given here. A structure can be active in one record and inactive in another. Active and inactive are the calls of the source. Calls come from the whole dose curve; as a rule, active = well fitted cell-killing curve with a large enough effect in the repeat runs; inconclusive = weak or mixed curves, or effect the other way; inactive = no such curve, though single readings can be large or run the other way.
Potency is the fitted concentration of half-maximal effect.

Experiment: qHTS assay to identify small molecule antagonists of the peroxisome proliferator-activated receptor gamma (PPARg) signaling pathway - cell viability counter screen (AID 743194); note: nearly all actives have a fitted effect of over 55% in size
Conditions: PPARg-bla HEK293H viability, CellTiter-Glo luminescence, 17 h; Potency: co-treated with 50 nM rosiglitazone unless noted; series mostly up to 62.6 µM
From the text: U.S. Tox21 Program National Center for Advancing Translational Sciences [NCATS] NIH Chemical Genomics Center [NCGC] U.S. Environmental Protection Agency [EPA] National Institutes of Environmental Health Sciences [NIEHS] National Toxicology Program [NTP] U.S. Food and Drug Administration [FDA] Tox21 Assay Overview: The peroxisome proliferator-activated receptors (PPARs) are lipid-activated transcription factors of the nuclear receptor superfamily with three distinct subtypes namely PPAR alpha, PPAR delta (also called PPAR beta) and PPAR gamma (PPARg). All these subtypes heterodimerize with Retinoid X receptor (RXR) and these heterodimers regulate transcription of various genes. PPAR-gamma receptor (glitazone receptor) is involved in the regulation of glucose and lipid metabolism. To identify the compounds that activate PPAR-gamma signaling, GeneBLAzer PPAR gamma UAS-bla HEK293H cell line (Invitrogen, Carlsbad, CA, USA) containing a beta-lactamase reporter gene under the control of an Upstream Activator Sequence (UAS) was used to screen the Tox21 compound library. The cytotoxicity of the Tox21 compound library against the PPARg-bla cell line was tested in parallel by measuring the cell viability using CellTiter-Glo assay in the same wells.
Tox21 Assay Protocol Summary: PPARg-bla cells were dispensed at 3000 cells/5uL/well in 1536-well black wall/clear bottom plates using a Multidrop Combi (Thermo Fisher Scientific, Waltham, MA) dispenser. After the assay plates were incubated at 37 C and 5% CO2 for 5 h, 23 nL of compounds dissolved in DMSO, positive controls or DMSO only was transferred to the assay plate by a Pintool station (Kalypsys, San Diego, CA), followed by addition of 1ul Rosiglitazone (50 nM, final concentration in the wells). The assay plates were incubated at 37 C for 17 h, and then 1 uL of LiveBLAzerTM B/G FRET substrate was added using a Bioraptr Flying Reagent Dispenser (FRD) workstation (Beckman Coulter, Indianapolis, IN, USA). The assay plates were incubated at room temperature for 1 h and fluorescence intensity was measured by an Envision plate reader (PerkinElmer, Shelton, CT). For cell viability readout that measures cytotoxicity, 4 ul/well of CellTiter-Glo reagent was added into the assay plates using a Flying Reagent Dispenser. After 30 min incubation at room temperature, the luminescence intensity in the plates was measured using a ViewLux plate reader (PerkinElmer).
For `CC(O)CCO` (stereo not given), the Potency was “inactive”.
For `CC(C)=CC1C(C(=O)OCc2coc(Cc3ccccc3)c2)C1(C)C` (stereo not given), the Potency was “inactive”.
In the case of `N#Cc1cc(Br)c(O)c(Br)c1`, the Potency is reported as “inactive”.
For `CCC(CC)Nc1c([N+](=O)[O-])cc(C)c(C)c1[N+](=O)[O-]`, the Potency was “inactive”.
In the case of `COP(=S)(OC)Oc1ccc([N+](=O)[O-])cc1`, the Potency is reported as “inactive”.
With `Nc1ccc(Cl)c(Cl)c1` the Potency was “inactive”.
With `Oc1cc(Cl)ccc1Cl` the Potency was “inactive”.
For `CCC(=O)O[C@H]1CC[C@H]2[C@@H]3CCC4=CC(=O)CC[C@]4(C)[C@H]3CC[C@]12C`, the Potency was 49 µM [setting not given] (active) and inactive.
In the case of `c1nc[nH]n1`, the Potency is reported as “inactive”.
For `CCCCN(CCCC)N=O`, the Potency was “inactive”.
For `N[C@@H](Cc1ccc(N(CCCl)CCCl)cc1)C(=O)O`, the Potency was “inactive”.
For `COP(=S)(OC)Oc1cc(Cl)c(Cl)cc1Cl`, the Potency was “inactive”.
With `NCc1cccnc1` the Potency was “inactive”.
In the case of `Cc1ccccc1[N+](=O)[O-]`, the Potency is reported as “inactive”.
For `Nc1ccc(-c2ccccc2)cc1`, the Potency was “inactive”.
In the case of `Nc1cccnc1`, the Potency is reported as “inactive”.
For `CC(C)C(=O)OCC(C)(C)C(OC(=O)C(C)C)C(C)C` (stereo not given), the Potency was 35 µM [setting not given] (active).
In the case of `CCCCCCOC(=O)c1ccccc1C(=O)OCCCCCC`, the Potency is reported as “inactive”.
With `c1ccc(NNc2ccccc2)cc1` the Potency was “inactive”.
In the case of `O=C(NC(=O)c1c(F)cccc1F)Nc1ccc(Cl)cc1`, the Potency is reported as “inactive”.
In the case of `C=C(C)[C@H]1Cc2c(ccc3c2O[C@@H]2COc4cc(OC)c(OC)cc4[C@@H]2C3=O)O1`, the Potency is reported as “inactive”.
With `c1ccc(-c2cccc(-c3ccccc3)c2)cc1` the Potency was “inactive”.
In the case of `c1ccc(P(c2ccccc2)c2ccccc2)cc1`, the Potency is reported as “inactive”.
In the case of `CNC(=O)Oc1cccc2c1OC(C)(C)O2`, the Potency is reported as “inactive”.
For `O=[N+]([O-])c1cccc2ccccc12`, the Potency was “inactive”.
In the case of `O=[N+]([O-])c1ccc(O)c([N+](=O)[O-])c1`, the Potency is reported as “inactive”.
In the case of `C=CCc1ccc2c(c1)OCO2`, the Potency is reported as “inactive”.
For `CC(C)(c1cc(Cl)c(O)c(Cl)c1)c1cc(Cl)c(O)c(Cl)c1`, the Potency was 49 µM (active) and 24.5 µM (active).
For `CCOC(=O)C(C)OC(=O)c1cc(Oc2ccc(C(F)(F)F)cc2Cl)ccc1[N+](=O)[O-]` (stereo not given), the Potency was “inactive”.
For `OCC(O)CO`, the Potency was “inactive”.
For `CCCCOCCOP(=O)(OCCOCCCC)OCCOCCCC`, the Potency was “inactive”.
With `C=CCN(CC=C)C(=O)C(Cl)Cl` the Potency was “inactive”.
With `ClC1C(Cl)C(Cl)C(Cl)C(Cl)C1Cl` (stereo not given) the Potency was “inactive”.
In the case of `CCOP(=S)(OCC)O/N=C(\C#N)c1ccccc1`, the Potency is reported as “inactive”.
For `Nc1ccc(Cl)cc1N`, the Potency was “inactive”.
In the case of `O=C(CCl)c1ccccc1`, the Potency is reported as “inactive”.
With `O=P(O)(O)CCCl` the Potency was “inactive”.
For `N#CCCCl`, the Potency was “inactive”.
In the case of `NNC(=S)NN`, the Potency is reported as “inactive”.
In the case of `c1ccc(N=Nc2ccccc2)cc1`, the Potency is reported as “inactive”.
